Holding throughout (test): DAPPL (digital affinity profiling via proximity ligation, sequencing); 10 mM Tris-HCl pH 7.5, 50 mM NaCl, 1 mM DTT, 4% glycerol, room temperature, 30 min; GST-TFs on glutathione beads, 16-mer random dsDNA library, 0.1% formaldehyde crosslink after washing; high values mean tight binding
Assay [1] concerns the target T1, FEV (Homo sapiens, UniProt Q99581 1-238).
T1 sequence: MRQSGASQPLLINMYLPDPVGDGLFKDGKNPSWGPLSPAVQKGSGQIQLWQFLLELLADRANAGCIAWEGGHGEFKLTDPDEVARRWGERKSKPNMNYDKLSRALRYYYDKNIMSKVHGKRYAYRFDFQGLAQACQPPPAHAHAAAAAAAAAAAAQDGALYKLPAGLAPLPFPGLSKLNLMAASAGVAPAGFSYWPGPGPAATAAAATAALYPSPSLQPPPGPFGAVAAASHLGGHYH
The following applies: protein: recombinant; tags: N-terminal GST; dsDNA, one strand shown. In short, it runs like this:
(§1)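 Human transcription factors fused to GST were expressed in yeast, captured on glutathione beads, given DNA barcodes and pooled with a GST-only negative control. Pools were incubated with 200 nmole of a 16-mer random double-stranded DNA library in Tris/NaCl/DTT/glycerol buffer at room temperature for 30 min. They were then washed, crosslinked with 0.1% formaldehyde, proximity-ligated (BsaI/T4 ligase, 1 h, 37 °C), PCR-amplified and sequenced on an Illumina NextSeq500. Binding signal is each 6-mer's read frequency for a factor divided by its frequency for the GST control.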

Assay [2] concerns the target ETV5 (Homo sapiens, UniProt P41161 1-510). The following applies: protein: recombinant; tags: N-terminal GST; dsDNA, one strand shown. In short, it runs like this:
as §1

Assay [3] addresses HSF1 (Homo sapiens, UniProt Q00613 1-529). The following applies: protein: recombinant; tags: N-terminal GST; chain copies: 3; dsDNA, one strand shown. In short, it runs like this:
as §1

The target of assay [4] is T2, SPIC (Homo sapiens, UniProt Q8N5J4 1-248).
T2 sequence: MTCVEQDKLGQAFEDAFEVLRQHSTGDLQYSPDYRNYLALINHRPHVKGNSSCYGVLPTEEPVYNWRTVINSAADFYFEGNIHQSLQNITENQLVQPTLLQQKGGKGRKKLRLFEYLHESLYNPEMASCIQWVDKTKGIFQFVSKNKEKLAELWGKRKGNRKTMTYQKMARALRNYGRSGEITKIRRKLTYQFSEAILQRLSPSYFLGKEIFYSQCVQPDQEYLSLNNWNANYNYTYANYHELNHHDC
The following applies: protein: recombinant; tags: N-terminal GST; dsDNA, one strand shown. The method in brief:
as §1

Assay [5] deals with ELF4 (Homo sapiens, UniProt Q99607 1-663). The following applies: protein: recombinant; tags: N-terminal GST; dsDNA, one strand shown. The method in brief: as §1
Assay [6] deals with T3, ELK4 (Homo sapiens, UniProt P28324-2 1-405).
T3 sequence: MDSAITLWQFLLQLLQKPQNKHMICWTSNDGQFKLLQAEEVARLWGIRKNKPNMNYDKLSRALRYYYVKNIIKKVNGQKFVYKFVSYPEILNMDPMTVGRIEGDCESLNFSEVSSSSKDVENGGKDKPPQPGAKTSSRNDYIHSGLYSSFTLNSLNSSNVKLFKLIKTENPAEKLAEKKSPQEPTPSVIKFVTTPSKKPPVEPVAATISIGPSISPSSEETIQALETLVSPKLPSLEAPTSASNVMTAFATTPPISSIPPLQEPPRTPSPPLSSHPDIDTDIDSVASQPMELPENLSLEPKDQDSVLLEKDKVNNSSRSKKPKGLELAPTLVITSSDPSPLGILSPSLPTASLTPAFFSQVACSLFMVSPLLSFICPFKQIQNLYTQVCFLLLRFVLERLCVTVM
The following applies: protein: recombinant; tags: N-terminal GST; dsDNA, one strand shown. The method in brief:
as §1

The target of assay [7] is T4, ETV2 (Homo sapiens, UniProt O00321 1-342).
T4 sequence: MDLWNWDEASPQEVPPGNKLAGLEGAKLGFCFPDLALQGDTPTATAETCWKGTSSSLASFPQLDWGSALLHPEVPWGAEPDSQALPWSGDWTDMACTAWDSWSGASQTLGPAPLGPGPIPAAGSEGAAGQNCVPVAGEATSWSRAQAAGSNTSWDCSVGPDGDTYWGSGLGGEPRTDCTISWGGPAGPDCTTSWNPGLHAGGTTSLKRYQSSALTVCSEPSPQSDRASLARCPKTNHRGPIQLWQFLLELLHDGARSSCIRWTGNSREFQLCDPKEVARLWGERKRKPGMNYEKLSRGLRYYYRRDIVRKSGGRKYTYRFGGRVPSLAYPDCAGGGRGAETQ
The following applies: protein: recombinant; tags: N-terminal GST; dsDNA, one strand shown. In short, it runs like this: as §1

Assay [8] deals with T5, ELF3 (Homo sapiens, UniProt P78545 1-371).
T5 sequence: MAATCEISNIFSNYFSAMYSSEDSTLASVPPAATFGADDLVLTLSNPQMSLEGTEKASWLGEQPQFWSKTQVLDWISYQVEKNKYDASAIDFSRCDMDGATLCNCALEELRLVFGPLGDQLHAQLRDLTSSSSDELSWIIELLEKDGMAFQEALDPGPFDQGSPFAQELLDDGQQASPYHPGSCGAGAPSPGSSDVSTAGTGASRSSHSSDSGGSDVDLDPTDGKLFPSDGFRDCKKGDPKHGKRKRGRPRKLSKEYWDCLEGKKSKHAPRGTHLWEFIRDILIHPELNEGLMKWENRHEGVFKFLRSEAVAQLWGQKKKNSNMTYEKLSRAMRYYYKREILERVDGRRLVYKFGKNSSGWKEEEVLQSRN
The following applies: protein: recombinant; tags: N-terminal GST; dsDNA, one strand shown. In short, it runs like this: as §1

Assay [9] concerns the target CRX (Homo sapiens, UniProt O43186 1-299). The following applies: protein: recombinant; tags: N-terminal GST; dsDNA, one strand shown. In short, it runs like this:
as §1

The target of assay [10] is ETV1 (Homo sapiens, UniProt P50549 1-477). The following applies: protein: recombinant; tags: N-terminal GST; dsDNA, one strand shown. The method in brief: as §1

We go through 7 sequences from publication PMC7862700, “An all-to-all approach to the identification of sequence-specific readers for epigenetic DNA modifications on cytosine”.

Sequence of HSF1 (Q00613 whole entry): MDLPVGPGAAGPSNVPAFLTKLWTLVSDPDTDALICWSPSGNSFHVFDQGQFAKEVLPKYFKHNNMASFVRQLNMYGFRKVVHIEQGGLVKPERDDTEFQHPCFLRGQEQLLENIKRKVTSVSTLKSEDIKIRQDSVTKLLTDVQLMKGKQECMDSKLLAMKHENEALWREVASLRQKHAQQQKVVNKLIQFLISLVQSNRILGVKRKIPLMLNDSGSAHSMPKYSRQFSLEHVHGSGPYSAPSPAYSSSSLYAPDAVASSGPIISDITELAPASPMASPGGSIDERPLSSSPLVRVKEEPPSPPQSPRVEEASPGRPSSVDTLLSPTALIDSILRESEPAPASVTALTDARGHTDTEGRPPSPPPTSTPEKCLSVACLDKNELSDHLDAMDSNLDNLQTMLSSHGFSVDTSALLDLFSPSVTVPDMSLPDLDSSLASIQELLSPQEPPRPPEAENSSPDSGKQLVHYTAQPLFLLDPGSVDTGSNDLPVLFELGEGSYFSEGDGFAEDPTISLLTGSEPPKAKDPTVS
Sequence of CRX (O43186 whole entry): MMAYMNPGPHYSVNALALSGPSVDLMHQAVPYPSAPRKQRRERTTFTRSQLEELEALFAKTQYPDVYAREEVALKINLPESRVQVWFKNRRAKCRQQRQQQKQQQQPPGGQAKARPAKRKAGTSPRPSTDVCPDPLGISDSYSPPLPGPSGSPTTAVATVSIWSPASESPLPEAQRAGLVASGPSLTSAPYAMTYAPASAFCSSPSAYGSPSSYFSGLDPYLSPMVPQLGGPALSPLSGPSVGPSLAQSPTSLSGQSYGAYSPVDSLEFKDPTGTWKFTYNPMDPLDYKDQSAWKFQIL
Sequence of ETV5 (P41161 whole entry): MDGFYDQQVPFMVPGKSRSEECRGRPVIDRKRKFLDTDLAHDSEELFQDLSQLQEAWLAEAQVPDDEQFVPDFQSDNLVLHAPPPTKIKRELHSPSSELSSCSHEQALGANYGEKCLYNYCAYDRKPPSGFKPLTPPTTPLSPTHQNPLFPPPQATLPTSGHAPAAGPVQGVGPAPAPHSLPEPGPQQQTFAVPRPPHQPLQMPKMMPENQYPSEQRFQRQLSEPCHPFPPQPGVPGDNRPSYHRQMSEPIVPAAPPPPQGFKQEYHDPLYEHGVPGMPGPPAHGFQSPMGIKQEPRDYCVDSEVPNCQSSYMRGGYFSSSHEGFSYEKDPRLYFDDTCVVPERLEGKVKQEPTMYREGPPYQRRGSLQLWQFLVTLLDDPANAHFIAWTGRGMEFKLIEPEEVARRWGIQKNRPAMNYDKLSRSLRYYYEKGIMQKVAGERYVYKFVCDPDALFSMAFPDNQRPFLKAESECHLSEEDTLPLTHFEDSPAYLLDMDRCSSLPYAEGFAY
Sequence of ETV1 (P50549 whole entry): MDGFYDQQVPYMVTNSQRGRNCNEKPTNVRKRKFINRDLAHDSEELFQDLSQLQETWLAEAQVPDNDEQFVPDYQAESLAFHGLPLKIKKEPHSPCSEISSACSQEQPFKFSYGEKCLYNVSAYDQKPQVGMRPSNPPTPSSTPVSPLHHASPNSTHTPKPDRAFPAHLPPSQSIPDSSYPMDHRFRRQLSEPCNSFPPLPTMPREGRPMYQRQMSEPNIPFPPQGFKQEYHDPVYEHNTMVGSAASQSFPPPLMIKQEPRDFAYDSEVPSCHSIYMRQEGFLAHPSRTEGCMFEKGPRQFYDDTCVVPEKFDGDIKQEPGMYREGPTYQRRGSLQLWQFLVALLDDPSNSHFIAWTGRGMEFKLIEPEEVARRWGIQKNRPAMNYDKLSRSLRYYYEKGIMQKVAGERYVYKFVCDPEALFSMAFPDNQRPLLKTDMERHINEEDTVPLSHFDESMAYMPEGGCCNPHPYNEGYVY
Sequence of ELF4 (Q99607 whole entry): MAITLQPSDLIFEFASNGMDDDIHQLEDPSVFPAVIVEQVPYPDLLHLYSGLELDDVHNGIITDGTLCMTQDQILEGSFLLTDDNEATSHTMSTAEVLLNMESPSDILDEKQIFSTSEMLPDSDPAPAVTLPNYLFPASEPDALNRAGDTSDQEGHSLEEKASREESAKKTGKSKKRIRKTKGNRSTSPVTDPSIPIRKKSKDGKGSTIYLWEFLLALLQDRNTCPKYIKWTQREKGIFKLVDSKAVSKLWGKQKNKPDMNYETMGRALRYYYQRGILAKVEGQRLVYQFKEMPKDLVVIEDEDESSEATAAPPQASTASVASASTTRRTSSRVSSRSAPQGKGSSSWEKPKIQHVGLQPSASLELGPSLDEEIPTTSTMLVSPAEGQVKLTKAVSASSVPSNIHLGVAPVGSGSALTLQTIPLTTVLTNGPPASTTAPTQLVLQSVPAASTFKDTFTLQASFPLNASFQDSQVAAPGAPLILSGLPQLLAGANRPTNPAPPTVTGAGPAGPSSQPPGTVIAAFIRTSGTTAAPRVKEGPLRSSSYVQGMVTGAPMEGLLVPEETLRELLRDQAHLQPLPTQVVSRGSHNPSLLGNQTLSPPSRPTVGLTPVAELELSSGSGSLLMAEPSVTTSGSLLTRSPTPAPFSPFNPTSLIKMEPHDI

Turning to CTCTAG, the binding signal is 1.25 fold enrichment (6-mer frequency, TF over GST control) in assay [1]; 1.3 fold enrichment (6-mer frequency, TF over GST control) in assay [2]; 2.39 fold enrichment (6-mer frequency, TF over GST control) in assay [3]; 1.37 fold enrichment (6-mer frequency, TF over GST control) in assay [4]; 1.32 fold enrichment (6-mer frequency, TF over GST control) in assay [5]; 1.31 fold enrichment (6-mer frequency, TF over GST control) in assay [6]. For the same sequence, the binding signal was 1.12 fold enrichment (6-mer frequency, TF over GST control) in [7]; 1.1 fold enrichment (6-mer frequency, TF over GST control) in [8]; 1.46 fold enrichment (6-mer frequency, TF over GST control) in [9]; 1.16 fold enrichment (6-mer frequency, TF over GST control) in [10].

TTACGG: the binding signal in assay [1] was 1.22 fold enrichment (6-mer frequency, TF over GST control); in assay [2], 1.27 fold enrichment (6-mer frequency, TF over GST control); in assay [3], 1.43 fold enrichment (6-mer frequency, TF over GST control); in assay [4], 1.26 fold enrichment (6-mer frequency, TF over GST control); in assay [5], 1.25 fold enrichment (6-mer frequency, TF over GST control); in assay [6], 1.19 fold enrichment (6-mer frequency, TF over GST control). In addition, the binding signal in assay [7] is 1.36 fold enrichment (6-mer frequency, TF over GST control); in assay [8], 1.35 fold enrichment (6-mer frequency, TF over GST control); in assay [9] it was 1.86 fold enrichment (6-mer frequency, TF over GST control); in assay [10], 1.25 fold enrichment (6-mer frequency, TF over GST control).

Take TCCATT: the binding signal in [1] is 1.31 fold enrichment (6-mer frequency, TF over GST control); in [2], 1.36 fold enrichment (6-mer frequency, TF over GST control); in [3] it was 1.4 fold enrichment (6-mer frequency, TF over GST control); in [4] it was 1.31 fold enrichment (6-mer frequency, TF over GST control); in assay [5], 1.29 fold enrichment (6-mer frequency, TF over GST control); in [6], 1.37 fold enrichment (6-mer frequency, TF over GST control). Besides, the binding signal in assay [7] is 1.19 fold enrichment (6-mer frequency, TF over GST control); in assay [8], 1.27 fold enrichment (6-mer frequency, TF over GST control); in [9] it was 1.35 fold enrichment (6-mer frequency, TF over GST control); in assay [10], 1.26 fold enrichment (6-mer frequency, TF over GST control).

As for ATCTTA, the binding signal in [1] was 1.1 fold enrichment (6-mer frequency, TF over GST control); in [2], 1.1 fold enrichment (6-mer frequency, TF over GST control); in assay [3], 1.47 fold enrichment (6-mer frequency, TF over GST control); in assay [4] it was 1.05 fold enrichment (6-mer frequency, TF over GST control); in assay [5] it was 1.1 fold enrichment (6-mer frequency, TF over GST control); in [6] it was 1.18 fold enrichment (6-mer frequency, TF over GST control). Also, the binding signal in [7] was 1.12 fold enrichment (6-mer frequency, TF over GST control); in assay [8], 1.12 fold enrichment (6-mer frequency, TF over GST control); in [9], 2.11 fold enrichment (6-mer frequency, TF over GST control); in assay [10], 1.12 fold enrichment (6-mer frequency, TF over GST control).

On to AAATAC, for which the binding signal in assay [1] is 1.41 fold enrichment (6-mer frequency, TF over GST control); in assay [2], 1.43 fold enrichment (6-mer frequency, TF over GST control); in [3] it was 1.36 fold enrichment (6-mer frequency, TF over GST control); in assay [4], 1.3 fold enrichment (6-mer frequency, TF over GST control); in assay [5], 1.36 fold enrichment (6-mer frequency, TF over GST control); in assay [6], 1.18 fold enrichment (6-mer frequency, TF over GST control). In addition, the binding signal was 1.51 fold enrichment (6-mer frequency, TF over GST control) in assay [7]; 1.37 fold enrichment (6-mer frequency, TF over GST control) in [8]; 1.46 fold enrichment (6-mer frequency, TF over GST control) in [9]; 1.39 fold enrichment (6-mer frequency, TF over GST control) in [10].

Take TAGCCT: the binding signal was 1.26 fold enrichment (6-mer frequency, TF over GST control) in assay [1]; 1.22 fold enrichment (6-mer frequency, TF over GST control) in assay [2]; 1.43 fold enrichment (6-mer frequency, TF over GST control) in [3]; 1.17 fold enrichment (6-mer frequency, TF over GST control) in [4]; 1.24 fold enrichment (6-mer frequency, TF over GST control) in assay [5]; 1.18 fold enrichment (6-mer frequency, TF over GST control) in assay [6]. Also, the binding signal in assay [7] was 1.22 fold enrichment (6-mer frequency, TF over GST control); in [8], 1.27 fold enrichment (6-mer frequency, TF over GST control); in assay [9], 1.53 fold enrichment (6-mer frequency, TF over GST control); in assay [10], 1.26 fold enrichment (6-mer frequency, TF over GST control).

Regarding CTAGCT, the binding signal in [1] was 1.29 fold enrichment (6-mer frequency, TF over GST control); in [2] it was 1.31 fold enrichment (6-mer frequency, TF over GST control); in [3], 1.53 fold enrichment (6-mer frequency, TF over GST control); in assay [4] it was 1.59 fold enrichment (6-mer frequency, TF over GST control); in [5] it was 1.29 fold enrichment (6-mer frequency, TF over GST control); in assay [6], 1.35 fold enrichment (6-mer frequency, TF over GST control). For the same sequence, the binding signal in assay [7] is 1.31 fold enrichment (6-mer frequency, TF over GST control); in [8], 1.07 fold enrichment (6-mer frequency, TF over GST control); in assay [9], 1.31 fold enrichment (6-mer frequency, TF over GST control); in assay [10], 1.24 fold enrichment (6-mer frequency, TF over GST control).
